Where “and” joins values, the source holds several entries; their conditions need not be identical. Identical values can stand only once. Compounds without any hit were thinned out: in the full panel of roughly 83,000, 20% have a hit.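 The endpoint reported here, percent growth, reads 100 for growth as untreated, 0 for no net growth and -100 for all cells dead.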 Values without a mark were called inactive. Calls of active or inactive are those of the source. How the source made its calls: active means growth percent below 10; inactive means the rest.

Test systems include SR leukemia; RPMI-8226 leukemia; OVCAR-8 ovarian; OVCAR-5 ovarian; OVCAR-4 ovarian; SK-OV-3 ovarian; IGROV1 ovarian; OVCAR-3 ovarian; HS 578T breast; NCI/ADR-RES ovarian; T-47D breast; BT-549 breast; MDA-MB-435 melanoma; SW-620 colon; MCF7 breast; HCT-116 colon; HCC-2998 colon; KM12 colon; MDA-MB-468 breast.
What all share (experiment): NCI-60 one-dose screen, 48 h (100 = growth as untreated, 0 = no growth, -100 = all killed)
Details in all cases: 10 µM unless noted

As to `NC1(c2ccc(-c3ccc4ncnc(NCc5ccccc5)c4c3)cn2)COC1`, the growth in the test with SR leukemia is 101% and 92.4%; in the test with RPMI-8226 leukemia, 117% and 110%; with OVCAR-8 ovarian, 113% and 117%; in the test on OVCAR-5 ovarian, 102% and 103%; in the test on OVCAR-4 ovarian, 106% and 109%; in the test on SK-OV-3 ovarian, 143% and 109%. In addition, the growth with IGROV1 ovarian is 116% and 108%; in the test on OVCAR-3 ovarian, 106% and 74.8%; in the test with HS 578T breast it was 105%; in the test with NCI/ADR-RES ovarian it was 104% and 107%; in the test on T-47D breast it was 108% and 107%; in the test on BT-549 breast, 109% and 106%. The growth with MDA-MB-435 melanoma is 106% and 107%; with SW-620 colon it was 114% and 106%; in the test with MCF7 breast it was 102% and 99.5%; with HCT-116 colon, 109% and 116%; in the test on HCC-2998 colon, 117% and 113%; with KM12 colon, 101% and 88.5%. Also, the growth in the test on MDA-MB-468 breast was 102% and 103%.

On to `Nc1ccc(-c2ccc3ncnc(N4CCc5cc(F)c(Cl)cc54)c3c2)cn1`, for which the growth is 0.174% (active) in the test on SR leukemia; 6.22% (active) in the test on RPMI-8226 leukemia; 42.5% in the test with OVCAR-8 ovarian; 20.6% with OVCAR-5 ovarian; 34.6% in the test with OVCAR-4 ovarian; 1.92% (active) in the test with SK-OV-3 ovarian. In addition, the growth in the test with IGROV1 ovarian is -46% (active); in the test with OVCAR-3 ovarian, 4.61% (active); with HS 578T breast it was -15.8% (active); with NCI/ADR-RES ovarian it was 30%; with T-47D breast it was 10.7%; in the test with BT-549 breast, -9.19% (active). The growth in the test with MDA-MB-435 melanoma is 28%; in the test with SW-620 colon it was 55.8%; in the test on MCF7 breast it was 8.53% (active); with HCT-116 colon, -52.9% (active); in the test with HCC-2998 colon, 38.2%; with KM12 colon, 35.6%. For the same molecule, the growth in the test on MDA-MB-468 breast was -78% (active).

For `Nc1nnc(-c2cncc(Br)c2)c(-c2c[nH]c3ccc(Cl)cc23)n1`, the growth in the test on SR leukemia was 54.1%; with RPMI-8226 leukemia, 48.5%; with OVCAR-8 ovarian, 89.8%; in the test with OVCAR-5 ovarian, 94.2%; in the test on OVCAR-4 ovarian, 56.2%; with SK-OV-3 ovarian, 103%. For the same molecule, the growth with IGROV1 ovarian was 68.6%; with OVCAR-3 ovarian, 100%; in the test on HS 578T breast it was 76.6%; in the test with NCI/ADR-RES ovarian, 63.5%; with T-47D breast, 34.4%; with BT-549 breast, 95.7%. Moreover, the growth in the test on MDA-MB-435 melanoma was 35%; in the test with SW-620 colon it was 82.8%; with MCF7 breast, 75.1%; with HCT-116 colon, 73.7%; in the test with HCC-2998 colon, 88.8%; in the test with KM12 colon, 74.5%. The growth with MDA-MB-468 breast was 59.4%.

Turning to `Cc1nc(N)ncc1-c1ccc2ncnc(N3CCc4cc(F)c(Cl)cc43)c2c1`, the growth with SR leukemia is 45.1%; in the test with RPMI-8226 leukemia, 59.5%; with OVCAR-8 ovarian, 65.4%; in the test on OVCAR-5 ovarian, 49.7%; in the test on OVCAR-4 ovarian it was 59.6%; in the test on SK-OV-3 ovarian, 56.5%. The growth with IGROV1 ovarian is -10.1% (active); with OVCAR-3 ovarian it was 52%; with HS 578T breast it was 20.1%; in the test with NCI/ADR-RES ovarian, 62.7%; in the test with T-47D breast it was 28.1%; in the test with BT-549 breast it was 66.8%. For the same molecule, the growth in the test with MDA-MB-435 melanoma was 94.6%; in the test on SW-620 colon, 85.2%; with MCF7 breast it was 41.7%; with HCT-116 colon it was 70.4%; with HCC-2998 colon, 80.7%; with KM12 colon it was 88.2%. Besides, in the test with MDA-MB-468 breast, the growth was -22.5% (active).

Turning to `Cc1cc(C2(c3cc(C)c(OCC(O)CNc4c(C)n(C)n(-c5ccccc5)c4=O)cc3C(C)C)OC(=O)c3ccccc32)c(C(C)C)cc1OCC(O)CNc1c(C)n(C)n(-c2ccccc2)c1=O` (centres undefined), the growth in the test with SR leukemia is 5.65% (active); in the test with RPMI-8226 leukemia, 24.4%; in the test on OVCAR-8 ovarian it was 33.1%; with OVCAR-5 ovarian, 50.9%; in the test on OVCAR-4 ovarian it was 38.6%; in the test with SK-OV-3 ovarian, 67.5%. For the same molecule, the growth is 43.1% in the test on IGROV1 ovarian; 15.5% in the test on OVCAR-3 ovarian; 22.1% in the test with HS 578T breast; 58% with NCI/ADR-RES ovarian; 1.64% (active) in the test with T-47D breast; 27.3% with BT-549 breast. In addition, the growth is 12.5% in the test on MDA-MB-435 melanoma; 18.4% in the test on SW-620 colon; 15.9% in the test on MCF7 breast; 5.4% (active) with HCT-116 colon; 36.8% with HCC-2998 colon; 16.5% in the test on KM12 colon. Moreover, in the test on MDA-MB-468 breast, the growth was -13.9% (active).

On to `CS(=O)(=O)Nc1cc(-c2ccc3ncnc(N4CCc5cc(F)c(Cl)cc54)c3c2)cnc1Cl`, for which the growth with SR leukemia is -31.9% (active); in the test with RPMI-8226 leukemia it was -9.06% (active); in the test with OVCAR-8 ovarian, 13.3%; with OVCAR-5 ovarian, 11.1%; in the test with OVCAR-4 ovarian, 10.6%; in the test on SK-OV-3 ovarian it was -17.5% (active). The growth in the test with IGROV1 ovarian is -33.7% (active); in the test on OVCAR-3 ovarian, -22.6% (active); in the test on HS 578T breast it was -31.8% (active); with NCI/ADR-RES ovarian it was 12.1%; in the test with T-47D breast, -9.78% (active); with BT-549 breast, -25.2% (active). Further, the growth was 3.42% (active) in the test on MDA-MB-435 melanoma; 32.7% with SW-620 colon; 8.15% (active) in the test with MCF7 breast; 23.6% in the test on HCT-116 colon; 16.5% in the test with HCC-2998 colon; 14.2% with KM12 colon. In addition, the growth in the test with MDA-MB-468 breast was -60.2% (active).

The values above are taken from PubChem BioAssay (NCI).
